This is an account of results in PubChem BioAssay (EPA / NIEHS).

Assay [1] in a line: ATG_ISRE_CIS: Attagene CIS-FACTORIAL HepG2 Assay for human Interferon Regulatory Factor 1 (IRF1) binding to an Interferon-Stimulated Response Element (ISRE) (AID 2282948). The settings on record: HepG2 ISRE cis-reporter (Attagene), mRNA transcription readout; actives raise or lower the signal. In short, it runs like this:
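Transiently transfected HepG2 cells carrying cis-element reporter units, dosed 24 hours. Reporter mRNA quantified by RT-PCR, fluorescent primer extension, HpaI digestion and capillary electrophoresis. Bidirectional fitting relative to DMSO.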

A short description of assay [2]: ATG_M_32_CIS: Attagene CIS-FACTORIAL HepG2 Assay for M32 Transcription Factor (Internal Marker) (AID 2282949).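 Also: background control marker of the multiplexed CIS panel rather than a real target.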 The settings on record: HepG2 Attagene cis-factorial M32 reporter, mRNA; actives raise or lower the signal. In short, it runs like this: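 HepG2 cells transiently transfected with multiplexed cis-regulated reporter units, dosed 24 h. Reporter mRNA quantified by RT-PCR, 6-FAM labelling, HpaI digestion and capillary electrophoresis; bidirectional fit vs DMSO.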

A short description of assay [3]: ATG_M_06_CIS: Attagene CIS-FACTORIAL HepG2 Assay for M06 Transcription Factor (Internal Marker) (AID 2282950). The settings on record: HepG2 Attagene CIS-FACTORIAL M06 internal marker reporter; actives raise or lower the signal. In short, it runs like this: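 One of many multiplexed endpoints: HepG2 reporter mRNA after 24 h dosing, detected by RT-PCR and capillary electrophoresis fluorescence; gain or loss of signal analysed against DMSO.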

Assay [4] addresses Hypoxia-inducible factor 1-alpha (Homo sapiens) (UniProt Q16665). Nature of the assay: ATG_HIF1a_CIS: Attagene CIS-FACTORIAL HepG2 Assay for human Hypoxia Inducible Factor 1 (HIF1A) (AID 2282951). The following applies: HepG2 Attagene cis-factorial HIF1a reporter transcription; actives raise or lower the signal. The method in brief:
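Measures endogenous transcription-factor activity through cis-regulated reporter mRNA in HepG2. Cells dosed 24 h; transcripts quantified by RT-PCR with 6-FAM-labelled products separated by capillary electrophoresis; DMSO serves as negative control.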

The target of assay [5] is Hepatocyte nuclear factor 6 (Homo sapiens) (UniProt Q9UBC0). The assay can be described thus: ATG_HNF6_CIS: Attagene CIS-FACTORIAL HepG2 Assay for human Hepatocyte Nuclear Factor 6 (HNF6) (AID 2282952). The following applies: HepG2 Attagene cis-factorial HNF6 reporter transcription; actives raise or lower the signal. In short, it runs like this:
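HepG2, transient MRTU transfection (cis promoters); 24 h chemical exposure; total RNA → oligo(dT) RT → PCR → 6-FAM labelling → HpaI cut → CE; bidirectional fit vs DMSO.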

Assay [6] addresses Heat shock factor protein 1 (Homo sapiens) (UniProt Q00613). Nature of the assay: ATG_HSE_CIS: Attagene CIS-FACTORIAL HepG2 Assay for human Heat Shock Transcription Factor 1 (HSE) (AID 2282953). The settings on record: HepG2 HSE cis-reporter, Attagene RNA transcription; actives raise or lower the signal. In short, it runs like this:
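Using HepG2 with transfected cis-driven reporter constructs, compound effects on endogenous factor activity are scored as reporter mRNA change at 24 h. Detection: RT-PCR, HpaI digestion, capillary electrophoresis; bidirectional fitting to DMSO.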

Assay [7] in a line: ATG_MRE_CIS: Attagene CIS-FACTORIAL HepG2 Assay for human Metal Responsive Element (MRE) (AID 2282954). The following applies: HepG2 MRE cis-reporter transcription, Attagene multiplex; actives raise or lower the signal. In short, it runs like this:
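HepG2 cells transiently transfected with cis-element-driven reporter units; mRNA measured 24 h after dosing. Reporter transcripts quantified by RT-PCR, FAM labelling, HpaI digestion and capillary electrophoresis; bidirectional fit versus DMSO.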

Assay [8] can be described thus: ATG_PBREM_CIS: Attagene CIS-FACTORIAL HepG2 Assay for human Phenobarbital-responsive Enhancer Module (PBREM) (AID 2282955). The settings on record: HepG2 PBREM cis-reporter, Attagene multiplexed transcription; actives raise or lower the signal. In short, it runs like this: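 Fluorescence of labelled reporter cDNA fragments, resolved by capillary electrophoresis, gives mRNA induction in transfected HepG2 cells treated for 24 h; DMSO serves as negative control and baseline.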

Assay [9] concerns the target Paired box protein Pax-6 (Homo sapiens) (UniProt P26367). The assay can be described thus: ATG_Pax6_CIS: Attagene CIS-FACTORIAL HepG2 Assay for human Paired Box 6 (PAX6) (AID 2282956). The settings on record: HepG2 CIS-FACTORIAL PAX6 reporter transcription, RNA readout; actives raise or lower the signal. In short, it runs like this: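 HepG2 cells transiently transfected with cis-promoter-driven multiplexed reporter units sensing endogenous transcription factor activity; 24 h chemical exposure. Reporter mRNA quantified by RT-PCR, 6-FAM labelling, HpaI digestion and capillary electrophoresis; bidirectional fit versus DMSO baseline.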

Assay [10] in a line: ATG_PXRE_CIS: Attagene CIS-FACTORIAL HepG2 Assay for human Pregnane X Receptor Element (PXRE) (AID 2282957). The settings on record: HepG2 Attagene CIS-FACTORIAL PXRE reporter, mRNA; actives raise or lower the signal. In short, it runs like this: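 Transfect HepG2 with MRTUs (cis promoter elements); dose chemical, incubate 24 h; isolate RNA, RT with oligo(dT), PCR, 6-FAM label, HpaI cut, CE. Gain/loss fit vs DMSO.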

A short description of assay [11]: ATG_Sox_CIS: Attagene CIS-FACTORIAL HepG2 Assay for human SRY-box transcription factor (SOX) (AID 2282960). The settings on record: HepG2 Attagene cis-factorial SOX reporter, mRNA; actives raise or lower the signal. In short, it runs like this:
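Transient MRTU transfection of HepG2; 24 h compound incubation; TriZol RNA, oligo(dT) RT, PCR, 6-FAM primer extension, HpaI cut, CE. Bidirectional fit, DMSO = baseline.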

Assay [12] has as its target Transcription factor Sp1 (Homo sapiens) (UniProt P08047). The assay can be described thus: ATG_Sp1_CIS: Attagene CIS-FACTORIAL HepG2 Assay for human Specificity Protein 1 (Sp1) (AID 2282961). The settings on record: HepG2 Sp1 cis-reporter transcription, actives raise or lower the signal. The method in brief:
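Endogenous Sp1 activity was gauged in human liver HepG2 cells bearing transfected reporter units under a cis-regulating promoter. After 24 h dosing, reporter mRNA was quantified by RT-PCR with capillary electrophoresis, and activity fitted bidirectionally versus DMSO.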

Assay [13] has as its target Signal transducer and activator of transcription 3 (Homo sapiens) (UniProt P40763). Nature of the assay: ATG_STAT3_CIS: Attagene CIS-FACTORIAL HepG2 Assay for human Signal Transducer and Activator of Transcription 3 (STAT3) (AID 2282963). The settings on record: HepG2, Attagene cis-factorial STAT3 reporter transcription; actives raise or lower the signal. In short, it runs like this: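 HepG2 cells transiently transfected with multiple cis-element-driven reporter units report endogenous transcription factor activity. After 24 h compound exposure, reporter mRNA is measured by RT-PCR, 6-FAM labelling, HpaI digestion and capillary electrophoresis. Fitted bidirectionally versus DMSO.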

The nature of assay [14]: ATG_TA_CIS: Attagene CIS-FACTORIAL HepG2 Assay for human TA Basal Promoter (AID 2282964). The settings on record: HepG2 Attagene CIS-factorial TA basal promoter reporter; actives raise or lower the signal. The method in brief:
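Transient MRTU transfection of HepG2 preceded 24 h compound exposure. Reporter mRNA levels were then read by RT-PCR with capillary electrophoresis, and this background-control endpoint was fitted bidirectionally to DMSO.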

Assay [15] in a line: ATG_TCF_b_cat_CIS: Attagene CIS-FACTORIAL HepG2 Assay for human T-Cell-Factor with beta-catenin (TCF/b-cat) (AID 2282965). The following applies: HepG2 TCF/beta-catenin cis-reporter transcription, actives raise or lower the signal. The method in brief: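 HepG2 cells transiently transfected with cis-promoter-driven multiplexed reporter units; reporter mRNA measured 24 h after dosing by RT-PCR, FAM labelling, HpaI digestion and capillary electrophoresis. Bidirectional fitting relative to DMSO baseline.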

Assay [16] in a line: ATG_TAL_CIS: Attagene CIS-FACTORIAL HepG2 Assay for human TAL Basal Promoter (AID 2282966).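 Also: background control endpoint measuring basal TAL promoter reporter mRNA not a specific factor.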 The settings on record: HepG2 Attagene cis-factorial TAL promoter reporter; actives raise or lower the signal. The method in brief:
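Fluorescence of labelled reporter cDNA fragments, resolved by capillary electrophoresis, gave the readout. Human HepG2 liver cells carried transiently transfected cis-element reporter units and were treated for 24 hours; activity was fitted bidirectionally against DMSO.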

Assay [17] in a line: ATG_GRE_CIS: Attagene CIS-FACTORIAL HepG2 Assay for human Glucocorticoid Response Elements (GRE) (AID 2282947). The following applies: HepG2 GRE cis-reporter, Attagene multiplex mRNA; actives raise or lower the signal. In short, it runs like this: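 Transiently transfected HepG2 cells carrying GRE cis-reporter units (endogenous TF activity) dosed 24 h; reporter mRNA quantified by RT-PCR, 6-FAM labelling, HpaI digestion and capillary electrophoresis. Bidirectional fit versus DMSO baseline.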

Assay [18] is described as follows: ATG_RORE_CIS: Attagene CIS-FACTORIAL HepG2 Assay for human RAR-related Orphan Receptor Element (RORE) (AID 2282959). The settings on record: HepG2 Attagene cis-factorial RORE reporter, mRNA; actives raise or lower the signal. In short, it runs like this:
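Cells were HepG2 carrying transfected cis-regulated reporter constructs, dosed for 24 hours. Total RNA was reverse-transcribed and reporter cDNA amplified, fluorescently labeled and sized by capillary electrophoresis. Activity was fitted bidirectionally relative to DMSO.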

Assay [19] in a line: ATG_SREBP_CIS: Attagene CIS-FACTORIAL HepG2 Assay for human Sterol Regulatory Element Binding (SREBP) (AID 2282962). The settings on record: HepG2 Attagene cis-factorial SREBP reporter, mRNA; actives raise or lower the signal. The method in brief: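 HepG2 cells transiently transfected with multiplexed cis-promoter reporter units sensing endogenous transcription factors; reporter mRNA measured 24 h after dosing by RT-PCR, 6-FAM labeling, HpaI digestion and capillary electrophoresis. Bidirectional fit versus DMSO.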

Assay [20] is described as follows: ATG_PPRE_CIS: Attagene CIS-FACTORIAL HepG2 Assay for human Peroxisome Proliferator-activated Response Element (PPRE) (AID 2282958). The settings on record: HepG2 PPRE cis-element reporter, Attagene transcription factor profiling; actives raise or lower the signal. In short, it runs like this: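 Cells are first transfected transiently with the multiplexed reporter library, then dosed for 24 h. Total RNA is reverse-transcribed, amplified, fluorescently end-labeled and HpaI-cut before capillary electrophoresis; activity is fitted bidirectionally against DMSO controls.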

Several values for one entry are separate records, joined by “and”; a condition that tells them apart may be missing. Equal values may be shown once. Some compounds were tested as several samples or in several runs, with calls that do not always agree. Activity calls are given as the source filed them. The calls were made as follows: active = hit-call score of the fitted dose curve at least 0.9, where 1 is the maximum; inactive = score below 0.9.

Sequence of Heat shock factor protein 1 (Homo sapiens) (Q00613 whole entry, looked up): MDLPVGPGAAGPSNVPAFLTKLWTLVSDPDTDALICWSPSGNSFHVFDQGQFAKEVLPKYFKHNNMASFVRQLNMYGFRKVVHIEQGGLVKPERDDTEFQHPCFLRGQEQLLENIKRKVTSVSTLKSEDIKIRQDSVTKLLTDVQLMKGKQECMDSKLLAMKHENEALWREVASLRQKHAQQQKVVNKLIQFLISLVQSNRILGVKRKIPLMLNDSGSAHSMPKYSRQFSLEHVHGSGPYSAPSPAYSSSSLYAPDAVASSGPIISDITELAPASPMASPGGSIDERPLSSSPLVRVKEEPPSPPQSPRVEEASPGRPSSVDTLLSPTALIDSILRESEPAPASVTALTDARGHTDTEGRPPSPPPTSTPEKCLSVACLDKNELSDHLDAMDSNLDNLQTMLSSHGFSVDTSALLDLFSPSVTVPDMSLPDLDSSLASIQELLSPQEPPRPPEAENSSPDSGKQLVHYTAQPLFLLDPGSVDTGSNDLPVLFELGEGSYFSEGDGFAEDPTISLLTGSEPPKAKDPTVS
Sequence of Signal transducer and activator of transcription 3 (Homo sapiens) (P40763 whole entry, looked up): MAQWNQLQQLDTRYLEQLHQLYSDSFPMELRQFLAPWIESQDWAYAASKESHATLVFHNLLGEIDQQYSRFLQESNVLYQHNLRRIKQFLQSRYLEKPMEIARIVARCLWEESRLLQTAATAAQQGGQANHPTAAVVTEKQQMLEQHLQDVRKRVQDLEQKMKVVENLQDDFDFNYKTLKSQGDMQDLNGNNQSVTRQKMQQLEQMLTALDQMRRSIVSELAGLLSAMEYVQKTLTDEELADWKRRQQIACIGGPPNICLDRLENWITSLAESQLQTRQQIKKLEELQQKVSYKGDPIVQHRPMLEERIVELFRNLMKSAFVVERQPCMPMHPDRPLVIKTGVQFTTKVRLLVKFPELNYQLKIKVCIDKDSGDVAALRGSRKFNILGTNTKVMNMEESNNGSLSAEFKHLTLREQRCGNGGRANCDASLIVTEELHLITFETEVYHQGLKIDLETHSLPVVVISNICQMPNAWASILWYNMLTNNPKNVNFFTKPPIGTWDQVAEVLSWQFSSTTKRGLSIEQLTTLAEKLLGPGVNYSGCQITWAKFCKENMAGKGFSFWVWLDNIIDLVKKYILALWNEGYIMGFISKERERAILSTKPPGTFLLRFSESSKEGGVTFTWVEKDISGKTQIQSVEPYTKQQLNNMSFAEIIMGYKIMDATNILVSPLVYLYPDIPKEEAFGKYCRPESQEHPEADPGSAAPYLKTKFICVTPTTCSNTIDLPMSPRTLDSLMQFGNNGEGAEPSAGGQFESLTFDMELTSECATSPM
Sequence of Hypoxia-inducible factor 1-alpha (Homo sapiens) (Q16665 whole entry, looked up): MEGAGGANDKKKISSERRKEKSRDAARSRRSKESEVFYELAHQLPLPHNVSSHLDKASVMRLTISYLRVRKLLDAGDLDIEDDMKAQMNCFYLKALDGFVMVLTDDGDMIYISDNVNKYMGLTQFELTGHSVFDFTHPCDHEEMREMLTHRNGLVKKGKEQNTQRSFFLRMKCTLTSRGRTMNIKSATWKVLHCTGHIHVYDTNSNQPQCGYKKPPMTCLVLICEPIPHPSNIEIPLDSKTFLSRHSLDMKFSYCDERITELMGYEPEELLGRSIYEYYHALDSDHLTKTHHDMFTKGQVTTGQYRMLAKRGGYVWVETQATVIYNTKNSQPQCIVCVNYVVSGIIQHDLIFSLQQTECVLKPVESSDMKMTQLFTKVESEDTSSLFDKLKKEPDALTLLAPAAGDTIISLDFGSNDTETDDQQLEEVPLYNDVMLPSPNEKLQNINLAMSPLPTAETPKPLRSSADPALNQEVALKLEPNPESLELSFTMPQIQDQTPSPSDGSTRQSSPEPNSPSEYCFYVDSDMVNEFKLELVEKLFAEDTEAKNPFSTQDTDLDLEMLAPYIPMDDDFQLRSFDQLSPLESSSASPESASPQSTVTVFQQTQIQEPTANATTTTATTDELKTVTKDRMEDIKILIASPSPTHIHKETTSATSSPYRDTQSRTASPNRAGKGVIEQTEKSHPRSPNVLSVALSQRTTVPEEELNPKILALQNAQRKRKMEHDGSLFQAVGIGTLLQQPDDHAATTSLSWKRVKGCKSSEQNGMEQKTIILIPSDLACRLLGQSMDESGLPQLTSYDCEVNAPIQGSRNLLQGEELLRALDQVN
Sequence of Hepatocyte nuclear factor 6 (Homo sapiens) (Q9UBC0 whole entry, looked up): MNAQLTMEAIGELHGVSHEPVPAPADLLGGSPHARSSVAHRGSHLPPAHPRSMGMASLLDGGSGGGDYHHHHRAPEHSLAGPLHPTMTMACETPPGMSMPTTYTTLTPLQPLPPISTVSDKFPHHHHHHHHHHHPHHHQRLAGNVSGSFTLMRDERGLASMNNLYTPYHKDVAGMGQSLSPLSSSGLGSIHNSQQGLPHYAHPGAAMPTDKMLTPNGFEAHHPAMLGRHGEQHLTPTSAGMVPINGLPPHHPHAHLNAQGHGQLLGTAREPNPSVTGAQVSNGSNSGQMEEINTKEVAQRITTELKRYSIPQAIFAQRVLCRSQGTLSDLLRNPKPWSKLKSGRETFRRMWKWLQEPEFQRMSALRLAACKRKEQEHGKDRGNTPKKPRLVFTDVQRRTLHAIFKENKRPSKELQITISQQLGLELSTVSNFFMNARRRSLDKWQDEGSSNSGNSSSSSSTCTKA
Sequence of Transcription factor Sp1 (Homo sapiens) (P08047 whole entry, looked up): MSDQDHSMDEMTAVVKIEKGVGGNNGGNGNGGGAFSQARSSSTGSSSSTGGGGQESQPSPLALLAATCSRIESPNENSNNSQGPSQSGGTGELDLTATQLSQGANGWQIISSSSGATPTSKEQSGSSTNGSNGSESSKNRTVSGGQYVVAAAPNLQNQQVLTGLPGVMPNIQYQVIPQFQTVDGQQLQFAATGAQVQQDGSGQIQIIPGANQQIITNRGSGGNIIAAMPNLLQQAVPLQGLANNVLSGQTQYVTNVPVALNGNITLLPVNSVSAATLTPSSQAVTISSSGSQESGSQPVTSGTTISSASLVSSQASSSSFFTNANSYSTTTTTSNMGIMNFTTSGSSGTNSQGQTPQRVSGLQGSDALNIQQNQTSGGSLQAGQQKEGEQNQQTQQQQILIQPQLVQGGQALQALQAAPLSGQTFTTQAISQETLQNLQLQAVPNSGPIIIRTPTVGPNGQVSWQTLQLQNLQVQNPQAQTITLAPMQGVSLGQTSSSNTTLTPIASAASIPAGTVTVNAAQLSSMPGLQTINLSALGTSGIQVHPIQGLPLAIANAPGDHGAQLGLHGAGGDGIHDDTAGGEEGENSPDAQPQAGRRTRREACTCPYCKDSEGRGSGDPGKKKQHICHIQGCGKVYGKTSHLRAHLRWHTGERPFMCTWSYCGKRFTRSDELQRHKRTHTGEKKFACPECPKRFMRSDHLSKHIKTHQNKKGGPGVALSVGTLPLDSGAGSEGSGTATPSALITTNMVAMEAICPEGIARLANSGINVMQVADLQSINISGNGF
Sequence of Paired box protein Pax-6 (Homo sapiens) (P26367 whole entry, looked up): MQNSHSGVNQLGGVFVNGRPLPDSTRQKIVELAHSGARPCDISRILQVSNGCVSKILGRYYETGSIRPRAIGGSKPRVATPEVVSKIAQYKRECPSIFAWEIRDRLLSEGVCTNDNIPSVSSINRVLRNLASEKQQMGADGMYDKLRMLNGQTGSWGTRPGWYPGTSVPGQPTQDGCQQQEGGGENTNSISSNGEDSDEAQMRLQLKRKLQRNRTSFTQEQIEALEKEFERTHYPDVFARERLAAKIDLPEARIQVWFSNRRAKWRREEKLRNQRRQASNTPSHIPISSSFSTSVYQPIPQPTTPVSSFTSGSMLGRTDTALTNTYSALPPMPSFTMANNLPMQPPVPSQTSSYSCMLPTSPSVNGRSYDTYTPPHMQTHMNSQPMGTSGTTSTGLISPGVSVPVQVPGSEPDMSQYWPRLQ

Take `CCNc1nc(N)nc(Cl)n1`: the molecule was called inactive in assay [1], in assay [2], in [3], in assay [4], in assay [5] and in [6]. Further, the call in [7], in assay [8], in assay [9], in assay [10], in assay [11] and in [12] was inactive. Further, the outcome in assay [13], in [14], in assay [15] and in assay [16] was inactive.
Regarding `CCCCC(CC)COC(=O)c1ccccc1C(=O)O` (configuration not stated), the outcome in [17], in assay [1], in assay [2], in assay [3], in assay [4] and in assay [5] was inactive. For the same molecule, the molecule was classed as inactive in assay [6], in [7], in assay [8], in assay [9], in assay [18] and in assay [11]. Moreover, the outcome in assay [12], in assay [19], in [13], in assay [14], in [15] and in assay [16] was inactive. Besides, in [10], the AC50 was 24.6 µM (active).
For the molecule `CC(C)(c1ccc(O)cc1)c1ccc(O)cc1`, the AC50 in assay [1] is 142 µM (active) [middle of 5 runs]; in assay [4], 179 µM (active); in assay [5], 45.7 µM (active); in assay [6] it was 153 µM (active) [middle of 6 runs]; in [9], 105 µM (active) [middle of 4 runs]; in assay [20] it was 28.6 µM (active) and 38.9 µM (active) and 15 µM (active). The AC50 in assay [12] is 60 µM (active); in assay [13], 33.4 µM (active); in assay [14] it was 140 µM (active) [middle of 4 runs]; in assay [16] it was 162 µM (active). In addition, the outcome in assay [1], in [2], in assay [3], in [4], in [5] and in [6] was inactive. Besides, the call in assay [7], in [8], in [9], in assay [10], in assay [20] and in assay [11] was inactive. Also, the outcome in [12], in [13], in [14], in assay [15] and in [16] was inactive.
